Assay results: PubChem BioAssay
Calls of active or inactive are those of the source. The rule behind the calls is not given here.

Experiment: inhibitors of hydroxyurea-induced Chk1 phosphorylation, primary screen, imaging, HeLa, phospho-Chk1 nuclear intensity (AID 1187); note: test concentration not given here
Conditions: hydroxyurea-induced phospho-Chk1 immunofluorescence imaging, higher = more signal

SMILES | z-score
O=C1O[C@H](c2ccccc2)[C@H](c2ccccc2)N2[C@H]1[C@@H](C(=O)N1CCN(c3ncccn3)CC1)[C@]1(C(=O)Nc3ccccc31)[C@H]2c1ccc(O)cc1 | 1.46 (inactive)
C=CCN1C(=O)[C@]2(O[C@H](CCn3cc([C@H](O)c4ccccc4)nn3)[C@@H]([Si](C)(C)c3ccc(OC)cc3)[C@@H]2C)c2cc(N3C(=O)c4cccc5cccc3c45)ccc21 | -0.164 (inactive)
C=CCC(OC(C)=O)[C@@H]1[C@@H](N(Cc2ccc(-c3ccccc3)cc2)C(=O)c2ccc(C)cc2)c2cc(OCCCO)ccc2N1C(=O)c1ccc2ccccc2c1 (stereo not given in full) | -0.221 (inactive)
C#CCN(C/C=C/c1ccccc1)[C@H](CO[Si](C)(C)C(C)(C)C)c1ccccc1 | -0.274 (inactive)
CC(C)C[C@@H]1NC(=O)[C@H]2C[C@@H](C(=O)NCCCCCCNC(=O)CS)[C@@H](c3ccc(O)cc3)N2C1=O | 0.716 (inactive)
COCCOC(=O)N1C(=O)[C@@]2(c3cc(C#CC4(O)CCCCCC4)ccc31)[C@H](C(=O)N1CCc3cc(OC)c(OC)cc3C1)[C@H]1C(=O)O[C@H](c3ccccc3)[C@H](c3ccccc3)N1[C@@H]2c1ccc(O)cc1 | 0.81 (inactive)
CCOC(=O)C1=C(C(=O)OCC)N(S(=O)(=O)CC[Si](C)(C)C)[C@H](c2ccccc2)CC1 | -0.535 (inactive)
COc1ccccc1CN1C(=O)c2ccccc2[C@](Cc2ccccc2I)(C(=O)NCCCN(C)C)[C@@H]1c1ccc(CO)cc1 | -0.184 (inactive)
[N-]=[N+]=NCc1ccccc1C[C@]1(C(=O)N2CCCCC2)N=C(c2ccc(OCCCO)cc2)O[C@H]1c1ccccc1 | -0.286 (inactive)
C=CCC(OC(C)=O)[C@@H]1[C@@H](N(Cc2ccc(-c3ccccc3)cc2)C(=O)c2ccc(-c3ccccc3)cc2)c2cc(OCCCO)ccc2N1C(=O)c1ccc2ccccc2n1 (stereo not given in full) | 0.352 (inactive)
